Screening data: PubChem, National Center for Advancing Translational Sciences (NCATS)
A selection: hits, their analogues and other compounds. The true share with any hit is near 2.4%.
KAT2A inh: GCN5L2 (KAT2A) acetyltransferase inhibition; Q92830; GCN5L2 HAT assay, ThioGlo1 CoA-SH fluorescence; Potency, µM (top dose mostly 58.9 µM), inactives show at the highest dose activity change, negative = inhibition, most hits filed as inhibitors; actives 0.21% (n = 390,000); AID 504327; also: % is scaled to controls: 0 for no effect and ±100 for the full control effect
Target sequence (Q92830 whole entry, looked up): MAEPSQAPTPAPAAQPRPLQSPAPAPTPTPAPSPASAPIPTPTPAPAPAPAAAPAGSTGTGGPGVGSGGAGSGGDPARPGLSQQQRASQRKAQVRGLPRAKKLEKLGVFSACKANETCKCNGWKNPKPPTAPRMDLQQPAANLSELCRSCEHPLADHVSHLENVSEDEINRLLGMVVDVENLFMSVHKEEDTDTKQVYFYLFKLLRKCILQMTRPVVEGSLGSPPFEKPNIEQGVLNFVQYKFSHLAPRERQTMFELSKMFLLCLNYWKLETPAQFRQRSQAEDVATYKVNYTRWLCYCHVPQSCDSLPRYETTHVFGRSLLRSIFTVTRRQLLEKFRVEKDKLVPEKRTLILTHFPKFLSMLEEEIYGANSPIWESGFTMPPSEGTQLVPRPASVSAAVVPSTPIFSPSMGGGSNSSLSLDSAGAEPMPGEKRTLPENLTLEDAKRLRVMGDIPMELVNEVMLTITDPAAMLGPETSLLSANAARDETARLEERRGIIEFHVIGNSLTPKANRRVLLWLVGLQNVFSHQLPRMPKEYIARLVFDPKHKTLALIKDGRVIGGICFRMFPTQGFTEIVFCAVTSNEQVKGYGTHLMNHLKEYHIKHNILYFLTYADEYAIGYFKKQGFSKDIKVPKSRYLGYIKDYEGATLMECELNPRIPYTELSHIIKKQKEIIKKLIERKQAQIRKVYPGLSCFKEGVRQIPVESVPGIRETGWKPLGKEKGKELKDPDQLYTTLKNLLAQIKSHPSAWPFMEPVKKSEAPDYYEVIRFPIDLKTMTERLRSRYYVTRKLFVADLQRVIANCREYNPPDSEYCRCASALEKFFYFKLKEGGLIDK
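Compounds, pin-transferred from DMSO stocks, meet 20nM GCN5L2 for 15 min before the reaction begins with H3(1-25) peptide (75uM) and acetyl-CoA (70uM). Thiol-reactive ThioGlo1 reports CoA release over 20 min at room temperature.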
POLH inh: blocks human DNA polymerase eta activity. Q9Y253. actives 1.2% (n = 390,000). AID 588591. Potency, µM (top dose mostly 114 µM), inactives show at the top dose activity change, negative = inhibition, usual class: inhibitors. recombinant Pol eta, fluorescent DNA replication assay; also: % is scaled to controls: 0 for no effect and ±100 for the full control effect
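Pol eta (10 nM) was preincubated with compounds for 15 min at room temperature, after which fluorescent replication substrate (50 nM final) was added to start the reaction. Fluorescence was read kinetically at 0 and 10 min.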
Pol kappa inh: DNA polymerase kappa (human) inhibition. Q9UBT6. purified Pol kappa, fluorescent DNA synthesis assay, 10 min. Potency, µM (doses to about 107 µM), for the others: top-dose activity, negative = inhibition, actives largely listed as inhibitors. actives 0.53% (n = 400,000); also: % is scaled to controls: 0 for no effect and ±100 for the full control effect
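10 nM Pol kappa was preincubated with compounds for 15 min at room temperature. Reaction started with 50 nM (final) substrate. Fluorescence read kinetically at 0 and 10 min.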
POLI inh: blocks human DNA polymerase iota activity; actives 1% (n = 390,000); Pol iota fluorescent replication assay, 10 min; Q9UNA4; Potency, µM (titrated, usually from 115 µM), without a hit: top-dose activity, negative = inhibition, hits mostly inhibitors
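Fluorescent replication assay read twice, at 0 min and 10 min after adding 50 nM (final) substrate. Enzyme (10 nM) and compounds were first incubated 15 min at room temperature; enzyme-free buffer wells were negative controls.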
GLS inhibitor: blocks human kidney-isoform glutaminase activity; AID 624170; O94925; actives 0.21% (n = 410,000); GLS enzymatic activity, qHTS titration; Potency, µM (titrated, usually from 45.5 µM), inactives show top-dose activity change, negative = inhibition, usual class: inhibitors; also: % is scaled to controls: 0 for no effect and ±100 for the full control effect
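hKGA in 45 mM KH2PO4 pH 8.2, 0.02% Tween-20 with pin-transferred compounds; 1 mM L-glutamine (stock) plus glutamate oxidase/HRP/Amplex Red coupling added. Fluorescence read initially and after 30 min at RT.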
Pol beta inh: inhibitors of human DNA polymerase beta; Pol beta primer extension/strand displacement, fluorescence kinetic; actives 1.3% (n = 340,000); P06746; Potency, µM (series often up to 114 µM), inactives show at the top dose activity change, negative = inhibition, most hits filed as inhibitors; also: % is scaled to controls: 0 for no effect and ±100 for the full control effect
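Reaction started by 50 nM substrate onto compound-treated Pol beta (10 nM, 15 min preincubation, room temperature); plates read at 0 min and 10 min. Normalized concentration-effect data fitted by four-parameter Hill equation.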
Numbers without * were called inactive; ? = inconclusive; . = no result given; ! = not active in a repeat; [ ] = another dose, or the depositor's remark. Calls follow the shape of the dose curve; as a rule, active = well fitted inhibition curve with a large enough effect; inconclusive = small, poorly fitted or top-dose-only effect, or another doubt; inactive = no such curve, though single readings can be large or run the other way. Potency is read from the fitted curve at half-maximal effect.

SMILES	KAT2A inh	POLH inh	Pol kappa inh	POLI inh	GLS inhibitor	Pol beta inh
CCOc1ccccc1CNC(=O)C1CCN(c2nc3ccccc3nc2C(F)(F)F)CC1	-19%	-10%	-6%	9%	-7%	-7%
Cc1cc(C)nc(Sc2ccc([N+](=O)[O-])cc2[N+](=O)[O-])n1	-3%	?	-10%	4%	-3%	12%
C[N+](C)(C)CC[N+]1(C)Cc2c(Cl)c(Cl)c(Cl)c(Cl)c2C1	20µM*	.	1%[19.4 µM]	.	3%	.
O=C1C(Cl)=C(N2CCCCC2)C(=O)C(Cl)=C1c1cnc(N2CCCCC2)s1	-21%	?	-36%	?	7%	5.6µM*
Clc1ccc(CNc2ncnc3nc[nH]c23)cc1	.	.	-3%	8%	.	.
COc1ccc(NC(=O)c2cc(-c3ccc(OC)c(OC)c3)on2)cc1OC	0%	-4%	-21%	-11%[58.9 µM]	-4%	25%
CCc1ccc(Oc2c(C(F)(F)F)oc3c(CN4CCC(C)CC4)c(O)ccc3c2=O)cc1	-4%	-11%	-1%	55%	2%	-19%
CN1CCC(=C2c3ccccc3C(O)c3ccccc32)CC1 (stereo unspecified)	14%	-8%	7%	-25%	-3%	2%
CC(=C/c1ccccc1)/C=N/NC(=O)c1ccccn1	-7%	-9%	5%	24%	-5%	63µM*
NS(=O)(=O)c1ccc(-c2ccc(/C=N/NC(=O)c3ccccc3O)o2)cc1	2%	0%	?	25%	7%	16%
CC1=NN(c2ccc(C)cc2)C(=O)/C1=C\c1ccc(Br)s1	-4%	?	-14%	3.5µM*	-9%	-16%
CC(C)OC(=O)c1cc(-c2ccc(C=O)o2)ccc1Cl	-18%	?	-8%	7%	9%	20µM*
COc1ccc(NC(=O)c2ccc3c(SCC(=O)O)c4c(nc3c2)CCCC4)c(OC)c1	?	-18%	?	79µM*	6%	40µM*!
CCS(=O)(=O)N1Cc2ccccc2CC1C(=O)Nc1cc(S(C)(=O)=O)ccc1Cl (stereo unspecified)	?	?	?	35µM*	-5%	-11%
CCOC(=O)Cc1cc(=O)n2[nH]c(-c3ccccc3)c(-c3ccccc3)c2n1	-7%	79µM*	79µM*	?	0%	14µM*
CCOCC(=O)Nc1ccc(-c2cn3cccnc3n2)cc1	35µM*	-8%	8%	?	1%	17%
COc1ccccc1/C=C/c1cnccn1	.	.	2%	-4%	.	.
COc1ccc(-c2nc3ccc(NC(=O)CO)cc3c(=O)n2Cc2cccc(Cl)c2)cc1COc1ccc(NC(C)=O)cc1	.	.	-6%	26%	.	.
Cc1c(C)c2ccc(O[C@@H]3O[C@H](CO)[C@H](O)[C@H](O)[C@H]3O)cc2oc1=O	-2%	-11%	15%	-5%	-3%	6%
Cc1ccc(O)c(/C=N/NC(=O)Cc2ccc(Cl)cc2)c1	-15%	6%	-8%	-6%	11%	25µM*
O=C(N/N=C/C=C/c1ccco1)/C(=C/c1ccccc1)NC(=O)c1ccccc1	28%	79µM*	?	13µM*	1%	2%
O=C(C1CCCCC1)N1CCCc2ccccc21	-1%	-19%	-4%	14%	8%	89µM*
O=[N+]([O-])c1cccc(C2=N[C@@H](Cc3ccccc3)CO2)c1	-9%[88.6 µM]	.	-14%	.	.	.
O=C1N/C(=C/c2cccn2-c2ccccc2)C(=O)N1Cc1ccc(F)cc1	-15%	3%	-2%	30%	-10%	-12%
COc1ccc(C(=O)Nc2nnc(S(=O)(=O)N3CCCc4ccccc43)s2)cc1	-16%	-27%	-6%	17%	18%	4%
SMILES	KAT2A inh	POLH inh	Pol kappa inh	POLI inh	GLS inhibitor	Pol beta inh
Cc1ccc(C)c(NC(=O)CSc2nc3nc(-c4cccs4)cc(C(F)(F)F)c3c(=O)[nH]2)c1	-3%	?	-15%	?	-2%	?
O=C1Nc2ccccc2Oc2cc([N+](=O)[O-])ccc21	-13%	50µM*	-27%	-23%	1%	?
Cc1ccc(C)c(N2CCN(C(=O)Cn3cnc4nc5c(cc4c3=O)CCCC5)CC2)c1	2%	-13%	-9%[60.1 µM]	11%	4%	19%
O=C1C2=C(Nc3ccccc3SC2c2ccccc2C(F)(F)F)c2ccccc21 (stereo unspecified)	-11%	-8%	-6%	-19%	-3%	-16%
COc1ccc(-n2c(=O)c3c4c(sc3n(CC(=O)Nc3cc(C)[nH]n3)c2=O)CCC4)c(OC)c1	-3%	-2%	0%	79µM*	-6%	-5%
S=c1[nH]nc(-c2cc(-c3ccccc3)n[nH]2)n1/N=C/c1ccc(Cl)c(Cl)c1	-29%	?	?	?	-14%	22µM*
C/C(N)=C(/C#N)C(=O)CSc1nc2ccccc2c(=O)n1Cc1ccc(C)cc1	-13%	-11%	-25%	?	1%	5%
Cc1ccc2c(C)c(C(=O)NCc3ccc(S(N)(=O)=O)cc3)oc2c1C	20µM*	9%	-20%	97%	-9%	-26%
COC(=O)C(N)Cc1ccc(O)c(O)c1 (stereo unspecified)	-1%	6%	89µM*	?	-13%	-18%
OC1OC[C@H](O)[C@@H](O)[C@H]1O (stereo partly specified)	-15%	.	14%[60.1 µM]	.	.	.
CC(=O)c1cccc(NC(=O)COc2cc3oc(=O)c(CC(C)O)c(C)c3cc2Cl)c1 (stereo unspecified)	24%	?	-39%	56µM*	11%	?
O=C1C(=NO)CCc2ccccc21	.	18µM*	-23%	?	6%	.
O=C(COc1ccc(S(=O)(=O)N2CCOCC2)cc1Cl)N1CCCC1	-2%	-11%	0%	20%	5%	24%
O=C(O)c1ccccc1C(=O)Nc1nccs1	-1%	0%	-6%	20%	2%	17%
CCc1ccc(OCCCSc2nc(-c3ccc(C(C)(C)C)cc3)nc3cc(=O)[nH]n23)cc1	?	.	-26%	?	-19%	18µM*
O=[N+]([O-])c1cc(/C=N\Nc2nc(-c3ccccc3)cs2)ccc1O	?	79µM*	-25%	?	6%	40µM*
Cc1cccc(C)c1OCC(=O)N/N=C/c1cc2c(cc1[N+](=O)[O-])OCO2	-6%[0.501 µM]	4%	-10%	0%	-1%	-1%
OC(CCN1CCCCC1)(c1ccccc1)C1CC2C=CC1C2 (stereo unspecified)	-3%	.	-2%[60.1 µM]	.	-9%	.
Cc1ccc(C)c(-n2sc3ccc(F)cc3c2=O)c1	3.5µM*	-1%	-9%	?	?	.
CCOc1ccc(Nc2cc(C)nc3nc(Cc4ccc(Cl)cc4)nn23)cc1	-7%	-20%	-29%	79µM*	-11%	?
Cc1ccc(-c2cc(C(F)(F)F)n3nc(-c4ccc(Cl)cc4)cc3n2)cc1	2%	-9%	-28%	29%	-6%	-4%
